Screening results from PubChem BioAssay.
A selection: hits, their analogues and other compounds. The true share with any hit is near 21%.
SARS PLpro yeast – inhibitors of SARS-CoV papain-like protease in yeast. S. cerevisiae expressing SARS-CoV PLpro, growth rescue. Potency, µM (highest dose often 32.9 µM), usual class: activators. actives 0.19% (n = 330,000). AID 485353; further: nearly all actives have a fitted effect of over 55% in size
Cycloheximide cs – counter-screen hit for Shiga toxin inhibitors, cycloheximide; cell reporter, cycloheximide protein synthesis inhibition counterscreen; max response, %; actives 12% (n = 300,000); AID 2314; in the data active means max response mostly above about 13%, no sharp cut-off; inactive means mostly below about 14%; further: read at 38.3 µM for the half of the compounds with a filed dose
Pf growth 48h – inhibits P. falciparum growth in the first generation, 48 h | P. falciparum luciferase growth in erythrocytes, 48 h | Potency, µM (doses to about 28.7 µM), actives largely listed as inhibitors | actives 5.9% (n = 310,000) | AID 504832; active means well fitted inhibition curve with a large enough effect; inconclusive means small, poorly fitted or top-dose-only effect, or another doubt; inactive means no such curve, though single readings can be large or run the other way
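Read-out is firefly luciferase luminescence from an integrated reporter in P. falciparum, so falling signal marks reduced parasite growth. Infected erythrocytes were at 2% hematocrit and 0.1% parasitemia (final) in Albumax-supplemented RPMI 1640.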
Shiga toxin inh – blocks Shiga toxin action in Vero cells; Vero cells, Shiga toxin protein synthesis inhibition reporter; inhibition, % at 38.7 µM; actives 9.2% (n = 290,000); AID 2315; in the data active means inhibition mostly above about 28%, no sharp cut-off; inactive means mostly below about 43%
Pf growth 96h – P. falciparum growth inhibition at 96 hour, primary screen for plastid delayed-death inhibitors; P. falciparum luciferase reporter growth, 96 h; Potency, µM (top dose mostly 28.7 µM), hits mostly inhibitors; actives 6.9% (n = 320,000); active means well fitted inhibition curve with a large enough effect; inconclusive means small, poorly fitted or top-dose-only effect, or another doubt; inactive means no such curve, though single readings can be large or run the other way
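Erythrocytes infected with luciferase-expressing P. falciparum were dispensed at 2% hematocrit and 0.05% parasitemia (final), then incubated with compounds 96 hours at 37 C in 5% CO2. Luminescence after detection reagent addition reported growth.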
NS1 inh – inhibitors of influenza NS1 protein function; Potency, µM (highest dose often 46.1 µM); actives 0.4% (n = 270,000); AID 2326; further: actives are rising curves; nearly all actives have a fitted effect of over 50% in size
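A cell-based growth assay was used: compounds that relieve NS1-induced slow growth of budding yeast raise OD600. Assay medium was yeast nitrogen base with ammonium sulphate and -URA supplement, pH 6.0, with 2% galactose.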
Large screens that a line does not name were inactive. Unless noted, the call rests on the fitted dose curve.

C=C[C@@H]1C[C@@]1(C)[C@@H](NP(=O)(c1ccccc1)c1ccccc1)c1ccccc1	Pf growth 48h inconclusive, Pf growth 96h inconclusive
O=C(CCOc1ccccc1)Nc1nnc(-c2ccc3c(c2)OCCO3)o1	Cycloheximide cs 21 (no result: NS1 inh)
COc1cccc(NC(=O)CCN2CCN(c3ccccc3F)CC2)c1	SARS PLpro yeast inconclusive, Pf growth 96h 12µM
CCOC(=O)N1CCN(C(=O)C2CCN(C(=O)c3ccc([N+](=O)[O-])cc3)CC2)CC1	Pf growth 96h inconclusive
COc1cc(NC(=O)c2ccc([N+](=O)[O-])o2)ccc1NC(=O)c1cccs1	Pf growth 48h inconclusive (no result: NS1 inh)
COc1ccc(NC(=O)CN(C)C(=O)c2c(C)nn(Cc3ccc(C)cc3)c2Cl)cc1	Pf growth 48h inconclusive, Pf growth 96h inconclusive (no result: Cycloheximide cs, Shiga toxin inh, NS1 inh)
O=C1c2ccccc2C(Nc2ccc(S(=O)(=O)N3CCCCC3)cc2)N1c1ccccn1 (stereo not drawn)	Pf growth 48h inconclusive, Pf growth 96h inconclusive
CCOc1cc(/C=N/NC(=O)c2ccc(O)cc2)ccc1Oc1nc(Cl)ncc1F	Pf growth 48h inconclusive (no result: NS1 inh)
Cc1cc(C)c(-n2nnnc2SCC(=O)c2cc3ccccc3o2)c(C)c1	Pf growth 48h inconclusive, Pf growth 96h inconclusive
CCOC(=O)N1CCC(Nc2c(-c3ccc(C)cc3)c(=O)c2=O)CC1	none
C/C(=N\N=C1/NC(=O)C(C)S1)c1ccc([N+](=O)[O-])cc1 (stereo not drawn)	none
CCC(c1nnc(SCC(=O)Nc2ccc(Cl)cc2C(F)(F)F)n1C1CCCCC1)N(C)C (stereo not drawn)	Pf growth 48h inconclusive, Pf growth 96h inconclusive
COc1ccc(NCC(=O)N/N=C/C=C/c2ccccc2[N+](=O)[O-])cc1	none (no result: NS1 inh)
O=C(CSc1nc2c(cnn2-c2ccc(F)cc2)c(=O)[nH]1)N1CCCc2ccccc21	Pf growth 96h inconclusive
CCc1ccccc1OCC(=O)Nc1ccc(F)c(S(=O)(=O)N2CCOCC2)c1	Pf growth 48h inconclusive, Pf growth 96h 13µM (no result: Cycloheximide cs, Shiga toxin inh, NS1 inh)
CCCN(CC(=O)Nc1ccccc1OC)C(=O)Cc1ccc2c(c1)CCC2	Pf growth 48h 10µM, Pf growth 96h inconclusive (no result: Cycloheximide cs, Shiga toxin inh, NS1 inh)
C=CCSc1cc(C)nc2c(-c3ccccc3)c(C)nn12	Cycloheximide cs 25, Pf growth 48h inconclusive, Pf growth 96h 10µM
CCCCS(=O)(=O)Nc1ccc2c(c1)ncn2C1CCCCC1	none (no result: Pf growth 96h)
CCn1c2ccccc2c2cc(CN3CCN(S(=O)(=O)Cc4ccccc4)CC3)ccc21	Pf growth 48h inconclusive
CCOc1ccccc1OCC(=O)Nc1nnc(COC)s1	none
CCOc1ccc(C(=O)Nc2cc(-c3nc4ccccc4[nH]3)ccc2Cl)cc1[N+](=O)[O-]	Cycloheximide cs 27, Pf growth 48h inconclusive
CC1(C)Cc2cccc(OCC(=O)N3CCN(c4ccc(F)cc4)CC3)c2O1	Pf growth 48h 12µM, Pf growth 96h inconclusive (no result: Cycloheximide cs, Shiga toxin inh, NS1 inh)
COc1ccc(N2C(=O)c3cc4ccccc4cc3C2=O)cc1	Pf growth 96h 10µM
O=C(CCn1c(=O)c2ccccc2n(Cc2cccnc2)c1=O)NCc1ccc2c(c1)OCO2	none
COc1ccc(CCNc2ncnc3c2oc2ccccc23)cc1OC	Pf growth 48h inconclusive, Pf growth 96h 2.9µM
Cc1ccc(NC2=C(NCCO)C(=O)c3ccccc3C2=O)cc1	Cycloheximide cs 32.3, Pf growth 48h 5.86µM, Shiga toxin inh 86.8
Cc1cc(C)c(NC(=S)N(CCCN2CCOCC2)Cc2cccnc2)c(C)c1	Pf growth 96h inconclusive (no result: NS1 inh)
CN(C)C(CNC1CC(C)(C)NC(C)(C)C1)c1cccc(F)c1 (stereo not drawn)	Pf growth 48h inconclusive
COc1ccccc1NC(=O)CN(Cc1ccco1)C(=O)c1ccc(Cl)nc1	none
CC(=O)Nc1ccc(C(=O)CSc2nc3ccccc3n2CC(=O)N2CCCC2)cc1	Pf growth 96h 3.7µM (no result: Pf growth 48h)
COC(=O)c1c(-c2ccccc2)c[nH]c1C	Cycloheximide cs 24, Shiga toxin inh 82
Cc1ccc(C(=O)NCCc2nnc3ccc(SCC(=O)Nc4c(C)cc(C)cc4C)nn23)cc1	SARS PLpro yeast inconclusive
O=[N+]([O-])c1ccccc1COc1ccc(Cl)c2cccnc12	Cycloheximide cs 23, Shiga toxin inh 62
CC(=O)N1CCc2ccc(S(=O)(=O)N3CCN(C)CC3)cc21	none
CC(=O)NC12CC3CC(C1)CC(C(=O)OCC(=O)c1ccc4c(c1)OCCO4)(C3)C2	Cycloheximide cs 45, Shiga toxin inh 80 (no result: Pf growth 48h)
CCCCc1cc(=O)oc2cc(OCC(=O)N3C[C@H]4C[C@@H](C3)c3cccc(=O)n3C4)ccc12	Pf growth 96h 8.28µM
COc1ccc(CC(=O)NC(C)c2nnc(SCCOc3ccc(OC)cc3)n2C)cc1 (stereo not drawn)	none (no result: Pf growth 48h)
COc1cc(/C=N/Nc2cccc(C)c2)ccc1OC(=O)c1cccs1	Cycloheximide cs 18
O=[N+]([O-])c1ccc(-c2csc(Nc3ccccc3)[n+]2Cc2ccccc2)cc1	Cycloheximide cs 33, Pf growth 48h 5.2µM, Shiga toxin inh 29, Pf growth 96h inconclusive
COc1ccc(/C(N)=N/OC(=O)Cc2ccccc2OC)cc1	Cycloheximide cs 39, Shiga toxin inh 36
Cc1c(NC(=O)c2c(F)c(F)c(F)c(F)c2F)c(=O)n(-c2ccccc2)n1C	none
Cc1ccc(N2CN=c3s/c(=C\c4ccccn4)c(=O)n3C2)cc1	Pf growth 96h inconclusive
COC(=O)[C@H](C)[C@H](CC(C)C)NC(=O)[C@H](C)[C@H](CC(C)C)NC(=O)c1ccccn1	none (no result: SARS PLpro yeast, Pf growth 48h, Pf growth 96h, NS1 inh)
CC(CO)NC(=O)C1C=C2c3cccc4[nH]cc(c34)CC2N(C)C1 (stereo not drawn)	Pf growth 96h inconclusive (no result: SARS PLpro yeast, Cycloheximide cs, Shiga toxin inh, NS1 inh)
C#CCSc1nnc(-c2ccc(OC)cc2)o1	Cycloheximide cs 37 (no result: Pf growth 48h)
O=C1/C(=C\c2ccsc2)N2CCC1CC2	none
O=C(Nc1ccnn1C1CCN(C(=O)c2cnsn2)CC1)c1cccc(F)c1	Cycloheximide cs 18, Pf growth 96h inconclusive
O=C(N1CCOCC1)N1CCN(S(=O)(=O)c2cccc([N+](=O)[O-])c2)CC1	none (no result: SARS PLpro yeast)
COc1ccc(C(=O)Nc2ccc(Cl)cc2C(=O)NCc2ccco2)cc1	Cycloheximide cs 14, Pf growth 48h inconclusive, Pf growth 96h inconclusive
O=C(c1ccc(=O)[nH]n1)N1CCN(S(=O)(=O)c2cccc(F)c2)CC1	none (no result: Cycloheximide cs, Shiga toxin inh, NS1 inh)
CC/C(=C\C1CCCCC1)C(NP(=O)(c1ccccc1)c1ccccc1)c1ccccc1 (stereo not drawn)	Pf growth 48h 9.3µM, Pf growth 96h 6.6µM
CCOc1ccc(/C=C2\SC(=S)N(CC(=O)NCCCN3CCOCC3)C2=O)cc1	Cycloheximide cs 22, Shiga toxin inh 47
NC(=O)CC(NC(=O)c1ccc(Cl)cc1)C(=O)NCCc1ccc(S(N)(=O)=O)cc1 (stereo not drawn)	none
Cc1cc(C(=O)COC(=O)c2ccc3c(c2)OCO3)c(C)n1Cc1cccs1	Cycloheximide cs 54, Shiga toxin inh 128
Cc1ccc2cc(CN(CCCO)S(=O)(=O)c3cccc4nsnc34)c(=O)[nH]c2c1	Pf growth 96h 4.1µM, NS1 inh inconclusive (no result: Pf growth 48h)
CCC(=O)N1CCN(c2ccccc2NC(=O)COc2cc(C)ccc2C(C)C)CC1	Pf growth 48h 3.3µM (no result: Pf growth 96h)
Cc1ccc(Nc2nc(-c3cccs3)cs2)nc1	Cycloheximide cs 30.6
Cc1ccc(N)c(Cl)c1	none (no result: SARS PLpro yeast, Pf growth 48h, Pf growth 96h, NS1 inh)
